# Assay results reported in PubChem BioAssay (EPA / NIEHS).
# Results filed as inconclusive are left out. The source made the active and inactive calls. The calls were made as follows, unless noted: active = hit-call score of the fitted dose curve at least 0.9, where 1 is the maximum; inconclusive = response in the unintended direction; inactive = score below 0.9.
# How the values were obtained:
# [1] = ATG_M_19_XSP1: Attagene TRANS-FACTORIAL Multi-Species (XSP1) HepG2 Assay for M19 Transcription Factor (Internal Marker) (AID 2283798)
# In short: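 HepG2 cells transiently transfected with multiplexed GAL4-UAS reporter units, dosed 24 h with 3 nM 6-alpha-fluorotestosterone present for partial AR stimulation. Reporter mRNA measured by RT-PCR with capillary electrophoresis; gain-of-signal fitted relative to DMSO.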
# [2] = ATG_M_32_XSP1: Attagene TRANS-FACTORIAL Multi-Species (XSP1) HepG2 Assay for M32 Transcription Factor (Internal Marker) (AID 2283799)
# In short: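 HepG2 cells transiently transfected with multi-species TRANS reporter units, dosed 24 h with 3 nM 6-alpha-fluorotestosterone present. Internal-marker reporter mRNA quantified by RT-PCR and capillary electrophoresis; positive-direction fit versus DMSO.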
# [3] = tested on: zebrafish Peroxisome Proliferator-activated Receptor gamma (PPARg), gene 557037; assay: ATG_zfPPARg_XSP1: Attagene TRANS-FACTORIAL Multi-Species (XSP1) HepG2 Assay for zebrafish Peroxisome Proliferator-activated Receptor gamma (PPARg) (AID 2283801)
# In short: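 HepG2 cells transiently transfected with GAL4-UAS reporter units including a zebrafish PPARg–GAL4 chimera, dosed 24 h with 3 nM 6-alpha-fluorotestosterone present. Reporter mRNA quantified by RT-PCR, FAM labelling, HpaI digestion and capillary electrophoresis; induction versus DMSO.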
# [4] = tested on: turtle Thyroid Hormone Receptor, alpha (TRa), gene 101949057; assay: ATG_trTRa_XSP1: Attagene TRANS-FACTORIAL Multi-Species (XSP1) HepG2 Assay for turtle Thyroid Hormone Receptor, alpha (TRa) (AID 2283806)
# In short: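 HepG2 cells transiently transfected with GAL4-UAS reporter units and chimeric receptor-Gal4 constructs, with 3 nM 6-alpha-fluorotestosterone present. Reporter mRNA was quantified 24 h after dosing by RT-PCR, 6-FAM labelling and capillary electrophoresis; gain of signal versus DMSO.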
# [5] = target: human Thyroid hormone Receptor beta (TRb), THRB (gene 7068) (UniProt P10828); assay: ATG_hTRb_XSP1: Attagene TRANS-FACTORIAL Multi-Species (XSP1) HepG2 Assay for human Thyroid hormone Receptor beta (TRb) (AID 2283808)
# Chain of human Thyroid hormone Receptor beta (TRb), THRB (gene 7068) (P10828 whole entry, looked up, the tested form may be a part): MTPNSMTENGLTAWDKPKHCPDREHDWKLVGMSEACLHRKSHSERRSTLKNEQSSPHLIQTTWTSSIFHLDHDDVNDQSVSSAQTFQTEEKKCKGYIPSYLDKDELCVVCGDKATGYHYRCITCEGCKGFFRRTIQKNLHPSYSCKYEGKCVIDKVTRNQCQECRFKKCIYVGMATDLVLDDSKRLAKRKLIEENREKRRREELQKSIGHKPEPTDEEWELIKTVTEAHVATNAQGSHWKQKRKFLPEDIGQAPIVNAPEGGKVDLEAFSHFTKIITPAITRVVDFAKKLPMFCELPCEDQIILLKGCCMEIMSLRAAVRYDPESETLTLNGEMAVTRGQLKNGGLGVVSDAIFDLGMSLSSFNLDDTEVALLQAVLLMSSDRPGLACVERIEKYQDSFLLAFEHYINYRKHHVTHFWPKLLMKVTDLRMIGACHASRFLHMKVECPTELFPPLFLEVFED
# In short: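 HepG2 cells transiently transfected with reporter units driving GAL4-UAS reporters for chimeric NR-Gal4 proteins; 24 h chemical exposure with 3 nM 6-alpha-fluorotestosterone present. Reporter mRNA quantified by RT-PCR and capillary electrophoresis, gain of signal versus DMSO.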
# [6] = target: zebrafish Thyroid Hormone Receptor beta (TRb), thrb (gene 30607) (UniProt Q9PVE4); assay: ATG_zfTRb_XSP1: Attagene TRANS-FACTORIAL Multi-Species (XSP1) HepG2 Assay for zebrafish Thyroid Hormone Receptor beta (TRb) (AID 2283809)
# Chain of zebrafish Thyroid Hormone Receptor beta (TRb), thrb (gene 30607) (Q9PVE4 whole entry, looked up, the tested form may be a part): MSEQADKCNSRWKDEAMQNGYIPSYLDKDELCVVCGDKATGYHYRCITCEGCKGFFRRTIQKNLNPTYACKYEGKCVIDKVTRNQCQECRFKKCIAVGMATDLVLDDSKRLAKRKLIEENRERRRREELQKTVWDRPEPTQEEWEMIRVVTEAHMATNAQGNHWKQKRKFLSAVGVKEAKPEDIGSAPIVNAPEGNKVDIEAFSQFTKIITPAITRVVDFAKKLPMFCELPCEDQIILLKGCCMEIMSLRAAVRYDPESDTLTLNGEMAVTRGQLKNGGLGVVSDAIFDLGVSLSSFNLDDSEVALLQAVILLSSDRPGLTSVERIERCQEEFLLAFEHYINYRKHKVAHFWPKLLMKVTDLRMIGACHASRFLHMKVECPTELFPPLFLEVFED
# In short: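 HepG2 cells transiently transfected with multiplexed GAL4-UAS reporter units expressing chimeric zebrafish TRb–Gal4. Dosed 24 h with 3 nM 6-alpha-fluorotestosterone present; reporter mRNA measured by RT-PCR, HpaI digestion and capillary electrophoresis; gain of signal versus DMSO.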
# [7] = ATG_XTT_Cytotoxicity_XSP1: Cytotoxicity Assessment in the Attagene TRANS-FACTORIAL Multi-Species (XSP1) HepG2 Assay (AID 2283810)
# In short: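 XTT viability readout taken at 24 hours post-dosing in HepG2 liver cells co-treated with 3 nM 6-alpha-fluorotestosterone. Signal loss relative to DMSO controls reflects cytotoxicity.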
# [8] = ATG_M_06_XSP2: Attagene TRANS-FACTORIAL Multi-Species (XSP2) HepG2 Assay for M06 Transcription Factor (Internal Marker) (AID 2283811);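 also: hits are increases in signal above the DMSO baseline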
# In short: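 HepG2 cells transiently transfected with GAL4-UAS multiple reporter units, medium containing 3 nM 6-alpha-fluorotestosterone and 1.5 nM norgestrel; reporter mRNA measured 24 hours post-dosing by RT-PCR and capillary electrophoresis. Internal background marker, gain of signal vs DMSO.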
# [9] = tested on: frog Estrogen Receptor (ER2), gene 100174814; assay: ATG_frER2_XSP2: Attagene TRANS-FACTORIAL Multi-Species (XSP2) HepG2 Assay for frog Estrogen Receptor (ER2) (AID 2283828)
# In short: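 HepG2 cells transiently transfected with multiplexed GAL4-UAS reporter units expressing chimeric frog ER2–Gal4 protein; reporter mRNA measured 24 h after chemical dosing by RT-PCR, fluorescent labeling and capillary electrophoresis. Gain-of-signal fitted relative to DMSO baseline.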
# [10] = target: Peroxisome proliferator-activated receptor gamma (Homo sapiens) (UniProt P37231); assay: ATG_hPPARg_XSP2: Attagene TRANS-FACTORIAL Multi-Species (XSP2) HepG2 Assay for human Peroxisome Proliferator-activated Receptor gamma (PPARg) (AID 2283829);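 also: actives raise reporter mRNA above DMSO so AC50 reflects PPARg activation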
# Chain of Peroxisome proliferator-activated receptor gamma (Homo sapiens) (P37231 whole entry, looked up, the tested form may be a part): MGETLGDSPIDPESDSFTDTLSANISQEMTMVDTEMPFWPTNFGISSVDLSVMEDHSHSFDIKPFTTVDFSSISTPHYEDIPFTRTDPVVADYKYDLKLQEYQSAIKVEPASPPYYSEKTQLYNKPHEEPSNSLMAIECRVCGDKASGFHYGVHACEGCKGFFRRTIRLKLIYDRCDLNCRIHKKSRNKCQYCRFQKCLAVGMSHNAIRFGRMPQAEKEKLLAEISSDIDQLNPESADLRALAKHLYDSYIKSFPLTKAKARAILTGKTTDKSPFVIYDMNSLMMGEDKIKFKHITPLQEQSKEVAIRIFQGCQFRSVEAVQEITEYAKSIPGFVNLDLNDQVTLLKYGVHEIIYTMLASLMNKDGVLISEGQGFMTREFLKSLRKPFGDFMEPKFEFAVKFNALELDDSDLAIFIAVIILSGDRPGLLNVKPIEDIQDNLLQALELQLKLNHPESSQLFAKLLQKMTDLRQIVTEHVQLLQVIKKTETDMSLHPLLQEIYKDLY
# In short: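 After transfecting HepG2 with GAL4-UAS reporter constructs, cells are dosed for 24 h; total RNA is reverse-transcribed, PCR-amplified, FAM-labeled, HpaI-digested and resolved by capillary electrophoresis. Activity is measured as mRNA induction relative to DMSO.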
# [11] = target: mouse Peroxisome Proliferator-activated Receptor gamma (PPARg), Pparg (gene 19016) (UniProt P37238); assay: ATG_mPPARg_XSP2: Attagene TRANS-FACTORIAL Multi-Species (XSP2) HepG2 Assay for mouse Peroxisome Proliferator-activated Receptor gamma (PPARg) (AID 2283830);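 also: hits are gains in reporter mRNA above DMSO so AC50 marks activation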
# Chain of mouse Peroxisome Proliferator-activated Receptor gamma (PPARg), Pparg (gene 19016) (P37238 whole entry, looked up, the tested form may be a part): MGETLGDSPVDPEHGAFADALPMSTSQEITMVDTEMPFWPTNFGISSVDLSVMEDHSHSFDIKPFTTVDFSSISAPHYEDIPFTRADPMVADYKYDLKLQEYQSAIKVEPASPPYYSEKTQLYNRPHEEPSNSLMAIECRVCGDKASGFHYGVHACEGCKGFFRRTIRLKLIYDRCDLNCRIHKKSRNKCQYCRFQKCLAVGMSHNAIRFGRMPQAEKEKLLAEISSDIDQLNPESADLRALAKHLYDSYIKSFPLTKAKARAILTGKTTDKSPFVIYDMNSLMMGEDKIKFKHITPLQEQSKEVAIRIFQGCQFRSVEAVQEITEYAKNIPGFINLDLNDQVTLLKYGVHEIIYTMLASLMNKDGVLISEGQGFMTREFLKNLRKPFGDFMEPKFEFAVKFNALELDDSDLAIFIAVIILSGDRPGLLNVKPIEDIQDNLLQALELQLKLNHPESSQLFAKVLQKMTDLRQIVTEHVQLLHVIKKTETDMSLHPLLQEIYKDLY
# In short: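 HepG2 cells transiently transfected with GAL4-UAS reporter units for chimeric NR-Gal4 proteins including mouse PPARg, exposed 24 h; medium contained 3 nM 6-alpha-fluorotestosterone and 1.5 nM norgestrel. Reporter mRNA quantified by RT-PCR, HpaI digestion and capillary electrophoresis, vs DMSO.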
# [12] = tested on: zebrafish Peroxisome Proliferator-activated Receptor gamma (PPARg), gene 557037; assay: ATG_zfPPARg_XSP2: Attagene TRANS-FACTORIAL Multi-Species (XSP2) HepG2 Assay for zebrafish Peroxisome Proliferator-activated Receptor gamma (PPARg) (AID 2283833);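 also: actives increase reporter signal over DMSO so AC50 reflects activation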
# In short: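 Multi-species TRANS format in HepG2, 24 h dosing; medium also contained 3 nM 6-alpha-fluorotestosterone and 1.5 nM norgestrel to stimulate androgen receptor. Zebrafish PPARg-GAL4 induced reporter mRNA was measured by RT-PCR/capillary electrophoresis.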
# [13] = tested on: turtle Thyroid Hormone Receptor, alpha (TRa), gene 101949057; assay: ATG_trTRa_XSP2: Attagene TRANS-FACTORIAL Multi-Species (XSP1) HepG2 Assay for turtle Thyroid Hormone Receptor, alpha (TRa) (AID 2283834);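 also: hits raise reporter mRNA over the DMSO baseline so AC50 marks activators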
# In short: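 Transfection of HepG2 with multiple reporter transcription units, then chemical dosing for 24 h. Total RNA was reverse-transcribed, reporter sequences PCR-amplified and FAM-labelled, then sized by capillary electrophoresis. DMSO served as baseline.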
# [14] = ATG_M_61_XSP2: Attagene TRANS-FACTORIAL Multi-Species (XSP2) HepG2 Assay for M61 Transcription Factor (Internal Marker) (AID 2283835; active = hit-call score of the fitted dose curve at least 0.9, where 1 is the maximum; inactive = score below 0.9;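 also: active means a rise in signal above the DMSO baseline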)
# In short: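 HepG2 cells transiently transfected with multiple GAL4-UAS reporter units; reporter mRNA measured 24 h after dosing by RT-PCR, fluorescent labelling and capillary electrophoresis. Medium contained 3 nM 6-alpha-fluorotestosterone and 1.5 nM norgestrel; internal marker, DMSO baseline.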
# [15] = target: human Thyroid hormone Receptor alpha (TRa), THRA (gene 7067) (UniProt P10827); assay: ATG_hTRa_XSP2: Attagene TRANS-FACTORIAL Multi-Species (XSP2) HepG2 Assay for human Thyroid hormone Receptor alpha (TRa) (AID 2283838)
# Chain of human Thyroid hormone Receptor alpha (TRa), THRA (gene 7067) (P10827 whole entry, looked up, the tested form may be a part): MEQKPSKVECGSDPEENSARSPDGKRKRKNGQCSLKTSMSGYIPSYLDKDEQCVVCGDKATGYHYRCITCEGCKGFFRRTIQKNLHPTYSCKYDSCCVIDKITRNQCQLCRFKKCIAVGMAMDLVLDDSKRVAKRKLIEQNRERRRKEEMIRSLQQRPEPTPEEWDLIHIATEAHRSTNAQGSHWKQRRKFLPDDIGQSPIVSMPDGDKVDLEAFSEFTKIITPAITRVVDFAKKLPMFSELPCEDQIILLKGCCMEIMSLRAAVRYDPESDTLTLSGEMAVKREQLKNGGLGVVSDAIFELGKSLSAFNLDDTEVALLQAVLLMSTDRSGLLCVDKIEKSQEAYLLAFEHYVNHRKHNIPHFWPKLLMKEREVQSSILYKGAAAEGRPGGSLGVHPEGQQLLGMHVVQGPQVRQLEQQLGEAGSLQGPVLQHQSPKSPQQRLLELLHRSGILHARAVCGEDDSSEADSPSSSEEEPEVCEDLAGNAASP
# In short: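 HepG2 cells were transiently transfected with GAL4-UAS reporter units for chimeric human TRa-Gal4 and dosed for 24 hours, with 3 nM 6-alpha-fluorotestosterone and 1.5 nM norgestrel present. Reporter mRNA was quantified by RT-PCR, FAM labelling and capillary electrophoresis, with gain of signal fitted versus DMSO.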
# [16] = target: frog Thyroid hormone Receptor alpha (TRa), thra-a (gene 397942) (UniProt P15204); assay: ATG_frTRa_XSP2: Attagene TRANS-FACTORIAL Multi-Species (XSP2) HepG2 Assay for frog Thyroid hormone Receptor alpha (TRa) (AID 2283839)
# Chain of frog Thyroid hormone Receptor alpha (TRa), thra-a (gene 397942) (P15204 whole entry, looked up, the tested form may be a part): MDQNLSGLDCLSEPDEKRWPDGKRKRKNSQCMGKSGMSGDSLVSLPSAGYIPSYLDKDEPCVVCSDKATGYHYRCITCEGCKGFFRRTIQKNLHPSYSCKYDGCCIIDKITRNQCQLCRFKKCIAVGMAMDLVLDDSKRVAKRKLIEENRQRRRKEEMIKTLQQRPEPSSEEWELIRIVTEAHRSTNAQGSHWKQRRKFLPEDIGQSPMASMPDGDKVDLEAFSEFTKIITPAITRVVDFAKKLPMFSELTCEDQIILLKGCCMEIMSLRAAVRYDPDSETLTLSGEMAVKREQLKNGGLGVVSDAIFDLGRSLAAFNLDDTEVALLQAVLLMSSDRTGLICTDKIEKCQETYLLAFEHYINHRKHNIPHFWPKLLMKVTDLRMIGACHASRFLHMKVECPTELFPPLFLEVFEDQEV
# In short: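 Transfect HepG2 with multiple reporter units (GAL4-UAS), dose chemical, incubate 24 h. Isolate RNA, reverse-transcribe, PCR-amplify reporter, label with 6-FAM by primer extension, digest with HpaI, run capillary electrophoresis; induction scored against DMSO.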
# [17] = target: rat Gamma-Aminobutyric Acid Type A Receptor BDZ, alpha 6 site (GABARa6), Gabra6 (gene 29708) (UniProt P30191); assay: NVS_LGIC_rGABARa6: NovaScreen (NVS) Ligand-Gated Ion Channel Assay for rat Gamma-Aminobutyric Acid Type A Receptor BDZ, alpha 6 site (GABARa6) (AID 2283339)
# Chain of rat Gamma-Aminobutyric Acid Type A Receptor BDZ, alpha 6 site (GABARa6), Gabra6 (gene 29708) (P30191 whole entry, looked up): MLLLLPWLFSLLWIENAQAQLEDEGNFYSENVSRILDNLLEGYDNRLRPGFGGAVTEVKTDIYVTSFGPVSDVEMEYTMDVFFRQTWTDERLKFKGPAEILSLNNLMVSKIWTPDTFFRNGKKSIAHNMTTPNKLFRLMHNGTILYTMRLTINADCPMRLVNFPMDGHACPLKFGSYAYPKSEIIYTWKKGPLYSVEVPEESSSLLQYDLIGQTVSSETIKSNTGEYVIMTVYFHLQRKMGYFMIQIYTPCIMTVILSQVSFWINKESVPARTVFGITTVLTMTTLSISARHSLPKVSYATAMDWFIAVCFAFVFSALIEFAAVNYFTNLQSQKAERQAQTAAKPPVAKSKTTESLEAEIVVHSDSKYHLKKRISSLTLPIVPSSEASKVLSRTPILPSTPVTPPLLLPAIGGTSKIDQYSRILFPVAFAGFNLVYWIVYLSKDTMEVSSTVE
# In short: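 Rat cerebellar membranes; radioligand binding, filtration and scintillation counting, read 1 h after dosing. Single-concentration duplicate screen at 25 uM, then concentration-response up to 50 uM for actives; loss of signal fitted versus DMSO baseline.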
# [18] = IUF_NPC1b_proliferation_BrdU_72hr: Leibniz Research Institute for Environmental Medicine (IUF) 72-hour Neural Progenitor Cell Bromodeoxyuridine (BrdU) Proliferation Assay (NPC1b) (AID 2284207; active = hit-call score of the fitted dose curve at least 0.9, where 1 is the maximum; inactive = score below 0.9)
# In short: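 BrdU luminescence ELISA quantified DNA synthesis over the last 16 h of a 72 h exposure, fitted against DMSO. Primary hNPC spheres from gestational week 16-19 cortex grown with EGF/FGF at 37C, pH 7.2-7.6.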
# [19] = IUF_NPC1a_proliferation_area_72hr: Leibniz Research Institute for Environmental Medicine (IUF) 72-hour Neural Progenitor Cell Proliferation Area Assay (NPC1a) (AID 2284208; active = hit-call score of the fitted dose curve at least 0.9, where 1 is the maximum; inactive = score below 0.9)
# In short: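 Spheres of 0.3 mm are plated singly in growth-factor medium and exposed from day 0. After three days at 37C and 5% CO2, sphere area is measured by phase contrast imaging, with activity referenced to DMSO.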
# [20] = IUF_NPC1_viability_72hr: Viability Assessment at 72 hours in the Leibniz Research Institute for Environmental Medicine (IUF) Neural Progenitor Cell Proliferation Assay (NPC1) (AID 2284209; active = hit-call score of the fitted dose curve at least 0.9, where 1 is the maximum; inactive = score below 0.9)
# In short: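 hNPC spheres, 1/well, EGF+FGF medium, 37C/5% CO2; dosed day 0, 72 h, no re-dosing. Resazurin reduction (alamar blue) fluorescence; DMSO = negative control/baseline; growth-factor-free wells as positive control.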
compound,measurement,setting,value
CC(C)(c1cc(Cl)c(O)c(Cl)c1)c1cc(Cl)c(O)c(Cl)c1,outcome,[1],inactive
same,outcome,[2],inactive
same,outcome,[3],inactive
same,outcome,[4],inactive
same,outcome,[5],inactive
same,outcome,[6],inactive
same,outcome,[7],inactive
same,outcome,[8],inactive
same,AC50,[9],5.92 µM (active)
same,AC50,[10],3.94 µM (active)
same,AC50,[11],3.81 µM (active)
same,outcome,[12],inactive
same,outcome,[13],inactive
same,outcome,[14],inactive
same,outcome,[15],inactive
same,outcome,[16],inactive
C[C@]12CC[C@H](O)C[C@H]1CC[C@@H]1[C@@H]2C[C@@H](O)[C@]2(C)[C@@H](C3=CC(=O)OC3)CC[C@]12O,outcome,[17],inactive
CNC(=N[N+](=O)[O-])NCC1CCOC1 (stereo not given),outcome,[18],inactive
same,outcome,[19],inactive
same,outcome,[20],inactive
C=COCCCl,outcome,[17],inactive
CC(C)CCCCCCCOC(=O)c1ccccc1C(=O)OCCCCCCCC(C)C,outcome,[1],inactive
same,outcome,[2],inactive
same,outcome,[3],inactive
same,outcome,[4],inactive
same,outcome,[5],inactive
same,outcome,[6],inactive
same,outcome,[9],inactive
same,AC50,[13],100 µM (active)
same,outcome,[15],inactive
same,outcome,[16],inactive
CC(=O)c1cc2c(cc1C)C(C)(C)C(C)CC2(C)C (stereo not given),outcome,[7],inactive
same,outcome,[8],inactive
same,AC50,[10],41.9 µM (active)
same,AC50,[11],49.4 µM (active)
same,outcome,[12],inactive
same,outcome,[14],inactive
CC(C)CCCCCCCOP(=O)(Oc1ccccc1)Oc1ccccc1,outcome,[18],inactive
same,outcome,[19],inactive
same,outcome,[20],inactive
